# Results filed as inconclusive are left out. Where a call stands in place of a potency, no number is given. Active and inactive are the calls of the source. Calls come from the whole dose curve; as a rule, active = well fitted curve in the direction sought with a large enough effect; inconclusive = small, poorly fitted or top-dose-only effect, or another doubt; inactive = no such curve, though single readings can be large; an effect the other way counts as inactive or inconclusive.
# What was measured:
# [1] = test system: Zika virus NS2B-NS3 protease (linked construct); assay: Primary screen NINDS Rhodamine qHTS for Zika virus inhibitors (AID 1347160); note: nearly all actives have a fitted effect of over 55% in size
# Procedure, shortened: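 Purified linked NS2B-NS3 protease (NS2B hydrophilic domain joined to NS3 protease by flexible linker), 25 nM in 10 mM Tris-HCl pH 8.0, 0.01% Tween 20. Compounds titrated, 15 min preincubation at room temperature; 1.5 microM Rhodamine110 substrate, FITC fluorescence change over 15 min.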
# [2] = test system: Zika virus NS2B-NS3 protease (unlinked complex); assay: Primary screen GU Rhodamine qHTS for Zika virus inhibitors: Unlinked NS2B-NS3 protease assay (AID 1347159); note: nearly all actives have a fitted effect of over 60% in size
# Procedure, shortened: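 Noncovalent NS2B hydrophilic domain–NS3 protease domain complex (25 nM) preincubated 15 min at room temperature with compounds (up to 114 microM) in 10 mM Tris-HCl pH 8.0, 0.01% Tween 20; 1.5 microM Rhodamine110 substrate added, fluorescence change over 15 min fitted to Hill equation.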
# [3] = OV-KATE Cancer Cell Toxicity qHTS against the NCATS CANVASS Library (AID 1347345); conditions: OV-KATE cells viability, CellTiter-Glo luminescence, 72 h; note: potency is the fitted concentration of half-maximal effect
# Procedure, shortened: (§1)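 Bortezomib titration and single-dose wells served as plate controls. Test compounds, 11 points, acted on 1000 cells/well for 72 h at 37 degrees C; CellTiter-Glo luminescence quantified remaining viable cells.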
# [4] = HPAF-II Cancer Cell Toxicity qHTS against the NCATS CANVASS Library (AID 1347346); conditions: HPAF-II viability, CellTiter-Glo ATP luminescence, 72 h; note: potency is the fitted concentration of half-maximal effect; nearly all actives have a fitted effect of over 55% in size
# Procedure, shortened: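 Luminescence from CellTiter-Glo, added after 72 h compound exposure and a 15 min room-temperature incubation, served as the viability readout. HPAF-II cells (1000/well) received an 11-point concentration series.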
# [5] = UWB1.289 Cancer Cell Toxicity qHTS against the NCATS CANVASS Library (AID 1347347); conditions: UWB1.289 viability, CellTiter-Glo luminescence, 72 h; note: potency is the fitted concentration of half-maximal effect; nearly all actives have a fitted effect of over 60% in size
# Procedure, shortened: as §1
# [6] = OV-SAHO Cancer Cell Toxicity qHTS against the NCATS CANVASS Library (AID 1347348); conditions: OV-SAHO viability, CellTiter-Glo luminescence, 72 h; note: potency is the fitted concentration of half-maximal effect; nearly all actives have a fitted effect of over 55% in size
# Source text: (§2) Natural products and their derivatives continue to be wellsprings of nascent therapeutic potential. However, many laboratories have limited resources for biological evaluation, leaving their previously isolated or synthesized compounds largely or completely untested. To address this issue, the Canvass library of natural products was assembled (https://tripod.nih.gov/canvass), in collaboration with academic and industry researchers, for quantitative high-throughput screening (qHTS) across a diverse set of cell-based and biochemical assays. The pure (>85% purity by liquid chromatography/mass spectrometry [LC/MS]) Canvass library of 346 natural products were submitted by 45 academic laboratories and companies around the world. […] The library was formatted into 1536-well plates and evaluated in 50 qHTS (in an 11-pnt concentration series) bioassays with broad scope of disease-relevant mechanisms. The resulting data set from 50 different assays was then systematically analyzed to identify overall trends and specific natural products with interesting biological activities. […]
# (§3) Cancer Cell Toxicity protocol for cell lines COV-362, OV-KATE, OV-SAHO, UWB1.289, UWB1.289-WTBRCA1, HEK-293, HPAF-II, Panc-1005, SW1088, or U-118MG. […] Luminescence signal was acquired via the ViewLux plate reader (PerkinElmer) using a clear filter, 2 second exposure and 2x binning settings.
# [7] = Panc-1005 Cancer Cell Toxicity qHTS against the NCATS CANVASS Library (AID 1347349); conditions: Panc-1005 viability, CellTiter-Glo luminescence, 72 h; note: potency is the fitted concentration of half-maximal effect; nearly all actives have a fitted effect of over 60% in size
# Source text: as §2, §3
# [8] = U-118MG Cancer Cell Toxicity qHTS against the NCATS CANVASS Library (AID 1347351); conditions: U-118MG viability, CellTiter-Glo luminescence, 72 h; note: potency is the fitted concentration of half-maximal effect
# Procedure, shortened: as §1
# [9] = Confirmatory screen NINDS Rhodamine qHTS for Zika virus inhibitors (AID 1347161);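 note: purified Zika NS2B-NS3 protease with linked NS2B cofactor domain and Rhodamine110 peptide substrate; series mostly up to about 110 µM; nearly all actives have a fitted effect of over 60% in size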
# Procedure, shortened: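 Enzyme (25 nM, linked NS2B-NS3) was preincubated 15 min with compound in 10 mM Tris-HCl pH 8.0, 0.01% Tween 20. Rhodamine110 substrate (1.5 microM) was then added and fluorescence read at start and after 15 min.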
# [10] = Tertiary RLuc qRT-PCR qHTS assay for Zika virus inhibitors (AID 1347169); note: top concentration of the series differs between compounds; nearly all actives have a fitted effect of over 55% in size
# Procedure, shortened: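 Orthogonal cell-based readout: luminescence measured 1-1.5 hrs after adding live-cell Renilla substrate to Vero cells that had been infected with ZIKV-RLuc (MOI 1-2) post-compound, incubated 48-72 hrs at 37 degrees C.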
structure (smiles),measurement,setting,value
Cc1csc(NC(=O)c2ccc(COc3cccc(Cl)c3)o2)n1,Potency,[1],inactive
CCC(O)C(C)C1CCC(C(C)C(=O)O)O1 (stereo not drawn),Potency,[1],inactive
COc1cc2c(cc1OC)N1C(=O)C[C@]34C=CCN5CC[C@@H]2[C@@H](CC3)[C@]514,Potency,[2],inactive
same,Potency,[1],inactive
COC(=O)C1=CO[C@@H](O[C@@H]2O[C@H](CO)[C@@H](O)[C@H](O)[C@H]2O)[C@H]2[C@@H]1CC(OC)O[C@@H]2C (stereo partly drawn),Potency,[1],inactive
C[C@@H](O)[C@H](NC(=O)c1ccc(C#Cc2ccc(CN3CCOCC3)cc2)cc1)C(=O)NO,Potency,[1],inactive
C=C1C(=O)O[C@H]2[C@H]1CC/C(C)=C/CC[C@@]1(C)O[C@@H]21,Potency,[2],inactive
same,Potency,[1],inactive
same,Potency,[3],6.66 µM (active)
same,Potency,[4],21.1 µM (active)
same,Potency,[5],11.8 µM (active)
same,Potency,[6],7.47 µM (active)
same,Potency,[7],6.68 µM (active)
same,Potency,[8],6.68 µM (active)
CNC(=S)NS(=O)(=O)c1cc(CCNC(=O)c2cc(Cl)ccc2OC)ccc1OC,Potency,[2],inactive
same,Potency,[1],inactive
N[C@H]1Cc2ccccc2N(O)C1=O,Potency,[1],inactive
NC1CCCCN(c2c(F)cc3c(=O)c(C(=O)O)cn(C4CC4)c3c2Cl)C1 (stereo not drawn),Potency,[2],inactive
same,Potency,[1],inactive
CNC(=O)c1ccccc1Nc1nc(Nc2ccc3c(c2OC)CCCC(N2CCN(CCO)CC2)C3)ncc1Cl (stereo not drawn),Potency,[2],inactive
same,Potency,[1],inactive
O=C(c1ccc2nccnc2c1)N1CCCCC1,Potency,[1],inactive
COc1c2c(c(C)c3c1C(=O)OC3)OC1(C)CC(O)C34OC(OC)(OC3(C)C)C(O)CC4(C)C1C2 (stereo not drawn),Potency,[1],inactive
Nc1nc(Nc2ccc(S(N)(=O)=O)cc2)n(C(=S)Nc2c(F)cccc2F)n1,Potency,[1],inactive
Cc1c(CN2CCN(C(=O)C(C)O)CC2)sc2c(N3CCOCC3)nc(-c3cnc(N)nc3)nc12 (stereo not drawn),Potency,[1],inactive
C[C@@H]1O[C@@H](O[C@H]2[C@@H]3C=CO[C@@H](O[C@@H]4O[C@H](CO)[C@@H](O)[C@H](O)[C@H]4O)[C@@H]3[C@@]3(CO)O[C@@H]23)[C@H](OC(=O)/C=C/c2ccccc2)[C@H](O)[C@H]1O,Potency,[1],inactive
O=C(c1ccccc1)c1ccc2nc(NC(=O)c3csc(C4CCN(c5ncnc6ccsc56)CC4)n3)[nH]c2c1,Potency,[1],inactive
CC(=O)O[C@@H]1[C@@H](OC(=O)/C=C/c2ccccc2)[C@@H](OC(C)=O)[C@H](O[C@H]2[C@@H]3C=CO[C@@H](O[C@@H]4O[C@H](CO)[C@@H](O)[C@H](O)[C@H]4O)[C@@H]3[C@@]3(CO)O[C@@H]23)O[C@H]1C,Potency,[1],inactive
COc1cc2ncnc(Nc3cccc(Cl)c3F)c2cc1OC(=O)N1CCN(C)C[C@H]1C,Potency,[1],inactive
Nc1ncnc2c1nc(N)n2[C@@H]1O[C@H](CO)[C@@H](O)[C@H]1O,Potency,[1],inactive
Cc1ccc(S(=O)(=O)Nc2ccccc2N2CCCCC2)s1,Potency,[1],inactive
CC1(C)CC[C@]2(C(=O)O[C@@H]3O[C@H](CO)[C@@H](O)[C@H](O)[C@H]3O)CC[C@]3(C)C(=CCC4[C@@]5(C)CC[C@H](O[C@@H]6O[C@H](C(=O)O)[C@@H](O)[C@H](O)[C@H]6O)C(C)(C)C5CC[C@]43C)C2C1 (stereo partly drawn),Potency,[1],inactive
CC1=CC(=O)CC2C1(O)CCC(C)C21CC(c2ccoc2)OC1=O (stereo not drawn),Potency,[1],inactive
O=C(CCc1nnc2n(Cc3ccc(Cl)cc3)c(=O)c3ccccc3n12)NCCC1=CCCCC1,Potency,[1],inactive
CC(C)CC(=O)O[C@@H]1OC=C(CO[C@@H]2O[C@H](CO)[C@@H](O)[C@H](O)[C@H]2O)[C@H]2[C@@H]3O[C@H]3[C@@](O)(CO)[C@@H]12,Potency,[1],inactive
COc1ccc(/C=C/C(=O)O[C@H]2[C@H](O[C@H]3[C@@H]4C=CO[C@@H](O[C@@H]5O[C@H](CO)[C@@H](O)[C@H](O)[C@H]5O)[C@@H]4[C@@]4(CO)O[C@@H]34)O[C@@H](C)[C@H](O)[C@H]2OC(C)=O)cc1,Potency,[1],inactive
CC(=O)O[C@@H]1CC(C)=C2[C@H]1[C@H](C)CC[C@H]2/C=C(\C)C(=O)O,Potency,[1],inactive
C=CC1C(OC2OC(CO)C(O)C(O)C2O)OC=C2C(=O)N3C(C(=O)O)Cc4c([nH]c5ccccc45)C3CC21 (stereo not drawn),Potency,[1],inactive
C/C=C/C1=CC2=C(CO1)C(=O)C(C)(O)C(OC(=O)c1c(C)cc(OC)cc1O)C2 (stereo not drawn),Potency,[1],inactive
same,Potency,[9],inactive
CC1=C2C3OC(=O)C(C)C3(O)CCC2(C)CCC1O (stereo not drawn),Potency,[1],inactive
CC(=O)OC1C(O)CC2(C)C(CCC(C)C23Cc2c(O)cc(CO)c(C=O)c2O3)C1(C)C (stereo not drawn),Potency,[1],inactive
C/C(=C/CO)CC[C@@H]1[C@@](C)(O)CCC2C(C)(C)CCC[C@]21C (stereo partly drawn),Potency,[1],inactive
Cc1cc(Nc2ccc(NC(=O)c3ccc(Nc4ccnc5ccccc45)cc3)cc2)nc(N)n1,Potency,[1],inactive
CC(C)C(C#N)O[C@@H]1O[C@H](CO[C@@H]2O[C@@H](C)[C@H](O)[C@@H](O)[C@H]2O)[C@@H](O)[C@H](O)[C@H]1O (stereo partly drawn),Potency,[1],inactive
CC1(C)CCCC2(C)C(C(=O)O)=CCC12 (stereo not drawn),Potency,[1],inactive
CC12CCC(=O)C=C1C(O)CC1C2C(O)CC2(C)C1CC[C@]2(O)C(=O)CO (stereo partly drawn),Potency,[1],inactive
CC(=O)O[C@@H]1[C@@H](O)[C@H](C)O[C@@H](O[C@H]2[C@@H]3C=CO[C@@H](O[C@@H]4O[C@H](CO)[C@@H](O)[C@H](O)[C@H]4O)[C@@H]3[C@@]3(CO)O[C@@H]23)[C@@H]1OC(=O)/C=C/c1ccccc1,Potency,[1],inactive
CC(C)[C@H]1CC[C@@]2(O)COC(=O)[C@H]2[C@@H]1/C=C(\CO)C(=O)O,Potency,[1],inactive
C/C=C1\[C@H](O[C@@H]2O[C@H](CO)[C@@H](O)[C@H](O)[C@H]2O)OC=C(C(=O)OC)[C@H]1CC(=O)OC[C@H]1O[C@@H](OCCc2ccc(O)cc2)[C@H](O)[C@@H](O)[C@@H]1O,Potency,[1],inactive
C=C1CCC2C(C)(C(=O)O)CCCC2(C)C1CCC(C)CC(=O)O (stereo not drawn),Potency,[1],inactive
Cc1cccc(/C=N/Nc2cc(N3CCOCC3)n3nc(-c4ccncc4)cc3n2)c1,Potency,[1],inactive
C=C1C(=O)O[C@H]2C1[C@H](OC(=O)/C(=C/CO)COC(=O)/C(C)=C/CO)CC(=C)[C@@H]1CC(=O)[C@@H](C)[C@@H]12 (stereo partly drawn),Potency,[1],inactive
same,Potency,[10],inactive
C=C1C(OC(=O)/C(C)=C\C)[C@@]23CCC4[C@@](C)(CCC[C@@]4(C)C(=O)O)C2CC[C@H]1C3OC(C)=O (stereo partly drawn),Potency,[1],inactive
O=C1NC(=O)C(c2cn3c4c(cccc24)CCC3)C1c1c[nH]c2ccccc12 (stereo not drawn),Potency,[1],inactive
O=C(CO)[C@@H](O)[C@H](O[C@@H]1O[C@H](CO)[C@H](O)[C@H](O)[C@H]1O)[C@H](O)CO,Potency,[1],inactive
CC1OC(OC2C(O)C(OC3CCC4(C)C(CCC5(C)C4CC=C4C6CC(C)(COC7OC(CO)C(O)C(O)C7O)CC(O)C6(C)CCC45C)C3(C)C)OC(C(=O)O)C2O)C(O)C(O)C1OC1OCC(O)C(O)C1O (stereo not drawn),Potency,[1],inactive
COc1cc(C(=O)OC[C@H]2O[C@@H](Oc3ccccc3/C=C/C(=O)O)[C@H](O)[C@@H](O)[C@@H]2O)cc(OC)c1OC,Potency,[1],inactive
C=C(C(=O)O)[C@@H]1CC[C@@]2(C)CC[C@H](O)[C@@]2(C(C)=O)C1,Potency,[1],inactive
O=C(/C=C\n1cnc(-c2cc(C(F)(F)F)cc(C(F)(F)F)c2)n1)N1CC(F)(F)C1,Potency,[1],inactive
C=CC1(C)C=C2C(=O)OC(=O)C3=C(CCCC3(C)C)C2(O)CC1 (stereo not drawn),Potency,[1],inactive
COc1ccc(CCC(=O)c2c(O)cc(O)cc2O[C@@H]2O[C@H](CO)[C@@H](O)[C@H](O)[C@H]2O)cc1,Potency,[1],inactive

# — PubChem BioAssay (NCATS)
